Source: PubChem BioAssay
aSyn UTR act: Activators working through SNCA 5'UTR binding (MLPCN); alpha-synuclein 5'UTR reporter, activators screen; activity score, % (tested at 7.5 µM), hits read low; 7.1% of 300,000 active; AID 1814; in the data active means activity score below about -60%
Each line names hits and unclear results; the compound was inactive in the other large screens. The list is a sample of the results.

c1ccc2c(c1)oc1c(Nc3ccc4c(c3)OCO4)ncnc12	aSyn UTR act -107.5
CCOC(=O)c1c(C)[nH]c(N=Nc2ccccc2)c1C	aSyn UTR act -143
O=C(Nc1nnc(-c2ccncc2)s1)Nc1ccccc1F	aSyn UTR act -102
COc1cc(NC(=O)c2cccs2)ccc1NC(=O)c1ccco1	aSyn UTR act -149
Cc1ccc(OCCSc2ncnc3nc[nH]c23)cc1	aSyn UTR act -67.2
O=[N+]([O-])c1cc([N+](=O)[O-])c(Oc2cccc(Cl)c2Cl)cc1NN1CCCCC1	none
O=C(OCc1ccccn1)c1ccc(COc2ccc3ccccc3c2)o1	aSyn UTR act -104
Cc1cccc(COc2ccc(/C=N/NC(=O)c3nnn(-c4nonc4N)c3CN3CCCCC3)cc2)c1	aSyn UTR act -101
Cc1ccc2c(c1)COc1c3ccc(C(=O)NCC4CC4)cc3nn1-2	aSyn UTR act -177
Cc1cccc2nc(COc3ccc(-c4ccccc4)cc3)cn12	aSyn UTR act -121.1
Cc1ccc(OCC(=O)N/N=C/c2cn(Cc3ccccc3)c3ccccc23)cc1	none
COc1cc2sc3ccc(-c4ccc5[nH]ccc5c4)cc3c(=O)c2cc1OC	aSyn UTR act -239
COC(=O)Cn1c(=NC(=O)c2ccc(Cl)s2)sc2cc(F)ccc21	aSyn UTR act -110.7
CCN(CC)S(=O)(=O)c1ccc(N=Nc2cc(C)cc(Br)c2O)cc1	aSyn UTR act -75.9
c1ccc(C(Cc2nc(-c3ccccn3)no2)c2ccccc2)cc1	aSyn UTR act -132.0
COc1cccc(/C(C)=N/N=C(\C)c2cccc(OC)c2)c1	aSyn UTR act -275
N#C/C(=C/c1ccc(O)c(O)c1)c1nc2ccccc2[nH]1	aSyn UTR act -148.0
N#C/C(=C\c1ccc([N+](=O)[O-])cc1)c1ccccn1	aSyn UTR act -120.9
CCCOC1CCCN(C(=O)CCc2nnc(-c3ccc4c(c3)OCO4)o2)C1 (stereo unspecified)	aSyn UTR act -73
CCc1cc2c(=O)n3c(nc2s1)-c1[nH]c2ccc(OC)cc2c1CC3	aSyn UTR act -103
CCOC(=O)c1sc(NC(=O)c2ccc(OC)cc2)nc1C	aSyn UTR act -108.5
CCC(C)NC(=O)CCC(=O)Nc1ccc2nc(N3CCOCC3)cc(C)c2c1 (stereo unspecified)	aSyn UTR act -86
CCC(C)NC(=O)c1cc(CC(C)C)on1 (stereo unspecified)	aSyn UTR act -68
Cc1nn(C)c(=O)c(N)c1-c1cc(-c2ccc(Cl)c(Cl)c2)n[nH]1	aSyn UTR act -71
COc1ccc(-c2nnc(NC(=O)c3ccc(S(=O)(=O)N4CCCc5ccccc54)cc3)o2)cc1	none
NS(=O)(=O)c1ccc(N/N=C/c2cn(-c3ccccc3)nc2-c2cccs2)cc1	aSyn UTR act -92
O=[N+]([O-])c1ccc(O)c(C2=NNC(c3ccccc3F)C2)c1 (stereo unspecified)	aSyn UTR act -122
COc1ccc2nc3sc(C(=O)NCc4cccs4)c(N)c3cc2c1	aSyn UTR act -97
O=c1oc2c(CN3CCOCC3)c(O)ccc2c2ccccc12	aSyn UTR act -71.7
O=C(COc1ccc(Cl)cc1)Nc1ncccn1	aSyn UTR act -99.0
COc1ccc(-c2noc(-c3cccnc3)n2)cc1OC	aSyn UTR act -159
O=C(Nc1ccc(-c2ccc(N3CCCCC3)nn2)cc1)c1ccco1	aSyn UTR act -131
CC(C)(C)c1ccc(Cn2c(=N)n(CC(O)c3ccco3)c3ccccc32)cc1 (stereo unspecified)	none
CCCC(=O)N/C(N)=N/c1nc2ccccc2o1	aSyn UTR act -121.5
Oc1ccc(N=Nc2n[nH]c(-c3ccccc3)n2)cc1	aSyn UTR act -85
O=C(CNCc1ccc(Cl)cc1)Nc1ccc2c(c1)OCCO2	aSyn UTR act -98.9
Cc1ccc(-c2nc3ccccc3n2C)o1	aSyn UTR act -154.6
O=C(Nc1ccccn1)c1ccc2ccccc2c1O	aSyn UTR act -143.7
CC1CCC(C(C)C)C(=O)/C1=C/c1ccc(N)cc1 (stereo unspecified)	aSyn UTR act -173
N#C/C(=N\Nc1cccc(C(F)(F)F)c1)C(=O)c1ccsc1	aSyn UTR act -109
COc1ccccc1-c1nn2c(-c3ccco3)nnc2s1	aSyn UTR act -196
C/C(CC1CC(COCC(C)C)OC1=O)=N\Nc1nc(-c2ccccc2)cs1 (stereo unspecified)	aSyn UTR act -82
COc1cc2c(cc1NC(=O)C(C)OC(=O)/C=C/c1ccc(OC(F)F)cc1)oc1ccccc12 (stereo unspecified)	aSyn UTR act -150.5
Cc1ccc(N=Cc2cc(C)n(C3CCCC3)c2C)cc1	aSyn UTR act -155.0
C/C(=N\NC(=S)NCc1ccccc1)c1ccccc1F	aSyn UTR act -70.4
CCN(CC)CCN1C(=O)/C(=C\c2ccc(Cl)c([N+](=O)[O-])c2)SC1=Nc1ccc(OC)cc1	none
Cc1cc(NCc2ccccn2)ccc1Br	aSyn UTR act -198.1
CC(=O)Oc1ccc2cc(-c3nc4ccccc4n3C)c(=O)oc2c1	aSyn UTR act -226
COc1cc2c(cc1NC(=O)CSc1nccn1C)oc1ccccc12	aSyn UTR act -228.7
Cn1c(=NC(=O)c2cccc([N+](=O)[O-])c2)sc2ccccc21	aSyn UTR act -139
Fc1cccc(NCCc2c[nH]c3ccccc23)n1	aSyn UTR act -101
CS/C(N)=N/N=C/c1ccc2c(c1)OCO2	aSyn UTR act -119
Cc1ccccc1Cn1cc(NC(=O)c2noc(C(C)C)c2[N+](=O)[O-])cn1	none
